This is an account of results in PubChem BioAssay (NCI).

About 83,000 compounds went through this panel and 20% of them were active in at least one assay; those are over-represented in the sample as a whole.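 48-hour exposure, single concentration, 96-well plates; percent growth endpoint where 0 means no net growth. Active: below 10.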 Values without a mark were called inactive. Active and inactive are the calls of the source.

Holding throughout (experiment): NCI-60 one-dose screen, 48 h (100 = growth as untreated, 0 = no growth, -100 = all killed)
One test concerns SK-MEL-2 melanoma. Particulars: 10 µM unless noted.
Another test concerns SN12C renal. The following applies: 10 µM unless noted.
A further test relates to UO-31 renal. Particulars: 10 µM unless noted.
In the next test the test system is TK-10 renal. The following applies: 10 µM unless noted.
The test system of the next test is ACHN renal. The following applies: 10 µM unless noted.
A further test has as its system A498 renal. Particulars: 10 µM unless noted.
Another test has as its system CCRF-CEM leukemia. Particulars: 10 µM unless noted.
Another test relates to MOLT-4 leukemia. Particulars: 10 µM unless noted.
A further test relates to RPMI-8226 leukemia. The following applies: 10 µM unless noted.
A further test has as its system OVCAR-8 ovarian. The following applies: 10 µM unless noted.
In the next test the test system is OVCAR-5 ovarian. The following applies: 10 µM unless noted.
The next test relates to OVCAR-4 ovarian. Particulars: 10 µM unless noted.
Another test relates to SK-OV-3 ovarian. Particulars: 10 µM unless noted.
A further test deals with IGROV1 ovarian. Particulars: 10 µM unless noted.
The test system of the next test is OVCAR-3 ovarian. The following applies: 10 µM unless noted.
The test system of another test is HS 578T breast. The following applies: 10 µM.
The test system of a further test is NCI/ADR-RES ovarian. The following applies: 10 µM unless noted.
The next test relates to SR leukemia. The following applies: 10 µM unless noted.
Another test deals with EKVX NSCLC. Particulars: 10 µM unless noted.
A further test relates to CAKI-1 renal. The following applies: 10 µM unless noted.

For `CC1=NC(c2ccc(Cl)cc2)C2=C(N1)/C(=C/c1ccc(Cl)cc1)CCC2` (stereo unspecified), the growth in the test on SK-MEL-2 melanoma is 98.4%; in the test with SN12C renal, 102%; in the test with UO-31 renal it was 78.5%; with TK-10 renal it was 129%; in the test with ACHN renal it was 102%; in the test on A498 renal it was 102%. Besides, the growth was 78.8% in the test with CCRF-CEM leukemia; 74.6% with MOLT-4 leukemia; -1.96% (active) in the test on RPMI-8226 leukemia; 79% with OVCAR-8 ovarian; 114% in the test on OVCAR-5 ovarian; 83.6% in the test on OVCAR-4 ovarian. Besides, the growth in the test on SK-OV-3 ovarian was 109%; with IGROV1 ovarian it was 98.8%; with OVCAR-3 ovarian, 104%; with HS 578T breast, 97.9%; with NCI/ADR-RES ovarian, 98%.

Regarding `COc1ccc2nc(C)cc(Nc3ccccc3O)c2c1`, the growth is 67.7% in the test with SK-MEL-2 melanoma; -22.9% (active) with SN12C renal; -56.1% (active) in the test with UO-31 renal; 21.2% in the test with TK-10 renal; -38.9% (active) in the test with ACHN renal; 89.8% in the test with A498 renal. Also, the growth was 50.7% in the test on CCRF-CEM leukemia; 87.7% in the test with MOLT-4 leukemia; -32.8% (active) in the test on SR leukemia; 25% with RPMI-8226 leukemia; 32.6% in the test with OVCAR-8 ovarian; 108% with OVCAR-5 ovarian. Further, the growth in the test on OVCAR-4 ovarian was -76.1% (active); with SK-OV-3 ovarian, -41.5% (active); with IGROV1 ovarian, 44.9%; with OVCAR-3 ovarian it was -35.5% (active); in the test with HS 578T breast it was -3.7% (active); in the test with NCI/ADR-RES ovarian, 46.9%.

As for `Cc1cc2nc3c(=O)[nH]c(=O)nc-3n(CC=O)c2cc1C`, the growth is 95.6% in the test on EKVX NSCLC; 97.7% in the test with SN12C renal; 106% with UO-31 renal; 111% in the test with TK-10 renal; 105% with ACHN renal; 64.8% in the test on CAKI-1 renal. In addition, the growth in the test with A498 renal was 116%; with CCRF-CEM leukemia, 160%; in the test on MOLT-4 leukemia, 109%; in the test with SR leukemia, 129%; with RPMI-8226 leukemia, 140%; in the test on OVCAR-8 ovarian, 121%. In addition, the growth in the test with OVCAR-5 ovarian was 96.2%; with OVCAR-4 ovarian, 100%; with SK-OV-3 ovarian, 106%; in the test on IGROV1 ovarian, 88.7%; in the test with OVCAR-3 ovarian, 106%; with HS 578T breast, 101%. In the test with NCI/ADR-RES ovarian, the growth was 111%.

Turning to `COc1ccc(-c2nc(-c3cc(OC)cc(OC)c3)[nH]c2-c2ccc(OC)cc2)cc1`, the growth was 29.4% in the test on SK-MEL-2 melanoma; 70.6% in the test on SN12C renal; 36.1% in the test with UO-31 renal; 62.2% in the test with TK-10 renal; 41.3% with ACHN renal; 66% in the test with A498 renal. The growth is 11.1% with CCRF-CEM leukemia; 14.2% with MOLT-4 leukemia; 25.3% in the test with SR leukemia; -11.6% (active) with RPMI-8226 leukemia; 58.1% in the test on OVCAR-8 ovarian; 77.7% in the test on OVCAR-5 ovarian. The growth was 59.7% with OVCAR-4 ovarian; 85.6% with SK-OV-3 ovarian; 71.7% in the test on IGROV1 ovarian; 45.3% in the test with OVCAR-3 ovarian; 81.5% in the test with HS 578T breast; 53.9% with NCI/ADR-RES ovarian.

Consider `NC(=O)Nc1ccc2ncnc(Nc3cccc(O)c3)c2c1`, for which the growth is 82.6% with EKVX NSCLC; 94.9% in the test with SN12C renal; 80.1% in the test with UO-31 renal; 103% in the test with TK-10 renal; 103% in the test on ACHN renal; 84.8% in the test on CAKI-1 renal. The growth is 77.4% in the test with A498 renal; 108% in the test on CCRF-CEM leukemia; 98.8% in the test with MOLT-4 leukemia; 112% with RPMI-8226 leukemia; 98.9% with OVCAR-8 ovarian; 98.1% in the test with OVCAR-5 ovarian. For the same molecule, the growth in the test on OVCAR-4 ovarian is 112%; in the test with SK-OV-3 ovarian it was 87.5%; with IGROV1 ovarian, 107%; in the test with OVCAR-3 ovarian, 82.8%; in the test with HS 578T breast it was 105%; in the test with NCI/ADR-RES ovarian it was 96.7%.

Take `CCOc1cccc(/C=N/NC(=O)Cc2ccc(Nc3ccnc(C(F)(F)F)c3)cc2)c1O`: the growth in the test on EKVX NSCLC was 20.4%; in the test with SN12C renal, 43%; in the test on UO-31 renal, 3.59% (active); with TK-10 renal it was 47.1%; with ACHN renal, 6.94% (active); in the test with CAKI-1 renal it was 36.8%. Also, the growth in the test on A498 renal is 91.9%; in the test with CCRF-CEM leukemia it was -21.7% (active); in the test with MOLT-4 leukemia, 40.6%; in the test on RPMI-8226 leukemia it was 4.35% (active); in the test with OVCAR-8 ovarian, 16.7%; in the test with OVCAR-5 ovarian, 19.6%. Moreover, the growth in the test on OVCAR-4 ovarian is 22%; in the test with SK-OV-3 ovarian, 20%; in the test with IGROV1 ovarian it was 11.3%; with OVCAR-3 ovarian it was 39.7%; in the test on HS 578T breast, 76.4%; in the test with NCI/ADR-RES ovarian it was 48%.

For `O=C1OCC2=C1C(c1ccc(Cl)c(Cl)c1)c1cc3c(cc1N2CCO)CCC3` (stereo unspecified), the growth is 40.2% in the test with EKVX NSCLC; 31.4% in the test with SN12C renal; 26.3% in the test on UO-31 renal; 50.7% in the test with TK-10 renal; 32.8% in the test with ACHN renal; 35.7% in the test on CAKI-1 renal. Also, the growth in the test on A498 renal is -0.897% (active); in the test with CCRF-CEM leukemia it was 10.6%; in the test with MOLT-4 leukemia, 18.9%; in the test on SR leukemia, 33.7%; in the test with RPMI-8226 leukemia, 22%; with OVCAR-8 ovarian it was 23.5%. In addition, the growth in the test on OVCAR-5 ovarian is 35.3%; in the test on OVCAR-4 ovarian it was 50%; in the test on SK-OV-3 ovarian, 38.6%; in the test with IGROV1 ovarian, 30.1%; in the test with OVCAR-3 ovarian, -42% (active); with HS 578T breast it was 5.2% (active). Moreover, the growth in the test with NCI/ADR-RES ovarian was 4.51% (active).

Regarding `O=C1OCC2=C1C(c1cccc(Br)c1)c1cc3c(cc1N2CCO)OCCO3` (stereo unspecified), the growth with EKVX NSCLC is 44.1%; in the test with SN12C renal it was 26.7%; in the test with UO-31 renal, 18.1%; in the test with TK-10 renal, 62.7%; in the test with ACHN renal, 33.8%; with CAKI-1 renal, 15%. Further, the growth in the test with A498 renal was -11% (active); in the test on CCRF-CEM leukemia, 9.31% (active); with MOLT-4 leukemia, 20.5%; in the test on SR leukemia, 29.8%; in the test with RPMI-8226 leukemia, 21.4%; in the test on OVCAR-8 ovarian, 9.03% (active). In addition, the growth is 39.5% in the test with OVCAR-5 ovarian; 53.4% in the test with OVCAR-4 ovarian; 32.3% in the test on SK-OV-3 ovarian; 18.3% with IGROV1 ovarian; -61.5% (active) in the test on OVCAR-3 ovarian; 8.74% (active) in the test with HS 578T breast. Further, the growth in the test on NCI/ADR-RES ovarian is 8.43% (active).
